# Source: PubChem BioAssay
# A number with no mark means an inactive call. The list shows a part of the results. Active and inactive are the calls of the source.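 How the source made its calls, unless noted: active means mean inhibition over 43.08%, the solvent-only control mean plus 3 SD; inactive means the rest.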
# Experiments:
# [1] = biological target: Nuclear receptor coactivator 3 (Homo sapiens) (UniProt Q9Y6Q9); assay: NCOA3 GAL4-fusion reporter inhibition – cell-based, luminescence, quadruplicate, confirmation (AID 588792); details: HEK293 GAL4-SRC3 luciferase reporter, at 3.6 µM, stronger effect = higher value;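 further: 0% = DMSO treated cells and 100% = gossypol at 36 µM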
# Sequence of Nuclear receptor coactivator 3 (Homo sapiens) (Q9Y6Q9 whole entry, looked up, the tested form may be a part): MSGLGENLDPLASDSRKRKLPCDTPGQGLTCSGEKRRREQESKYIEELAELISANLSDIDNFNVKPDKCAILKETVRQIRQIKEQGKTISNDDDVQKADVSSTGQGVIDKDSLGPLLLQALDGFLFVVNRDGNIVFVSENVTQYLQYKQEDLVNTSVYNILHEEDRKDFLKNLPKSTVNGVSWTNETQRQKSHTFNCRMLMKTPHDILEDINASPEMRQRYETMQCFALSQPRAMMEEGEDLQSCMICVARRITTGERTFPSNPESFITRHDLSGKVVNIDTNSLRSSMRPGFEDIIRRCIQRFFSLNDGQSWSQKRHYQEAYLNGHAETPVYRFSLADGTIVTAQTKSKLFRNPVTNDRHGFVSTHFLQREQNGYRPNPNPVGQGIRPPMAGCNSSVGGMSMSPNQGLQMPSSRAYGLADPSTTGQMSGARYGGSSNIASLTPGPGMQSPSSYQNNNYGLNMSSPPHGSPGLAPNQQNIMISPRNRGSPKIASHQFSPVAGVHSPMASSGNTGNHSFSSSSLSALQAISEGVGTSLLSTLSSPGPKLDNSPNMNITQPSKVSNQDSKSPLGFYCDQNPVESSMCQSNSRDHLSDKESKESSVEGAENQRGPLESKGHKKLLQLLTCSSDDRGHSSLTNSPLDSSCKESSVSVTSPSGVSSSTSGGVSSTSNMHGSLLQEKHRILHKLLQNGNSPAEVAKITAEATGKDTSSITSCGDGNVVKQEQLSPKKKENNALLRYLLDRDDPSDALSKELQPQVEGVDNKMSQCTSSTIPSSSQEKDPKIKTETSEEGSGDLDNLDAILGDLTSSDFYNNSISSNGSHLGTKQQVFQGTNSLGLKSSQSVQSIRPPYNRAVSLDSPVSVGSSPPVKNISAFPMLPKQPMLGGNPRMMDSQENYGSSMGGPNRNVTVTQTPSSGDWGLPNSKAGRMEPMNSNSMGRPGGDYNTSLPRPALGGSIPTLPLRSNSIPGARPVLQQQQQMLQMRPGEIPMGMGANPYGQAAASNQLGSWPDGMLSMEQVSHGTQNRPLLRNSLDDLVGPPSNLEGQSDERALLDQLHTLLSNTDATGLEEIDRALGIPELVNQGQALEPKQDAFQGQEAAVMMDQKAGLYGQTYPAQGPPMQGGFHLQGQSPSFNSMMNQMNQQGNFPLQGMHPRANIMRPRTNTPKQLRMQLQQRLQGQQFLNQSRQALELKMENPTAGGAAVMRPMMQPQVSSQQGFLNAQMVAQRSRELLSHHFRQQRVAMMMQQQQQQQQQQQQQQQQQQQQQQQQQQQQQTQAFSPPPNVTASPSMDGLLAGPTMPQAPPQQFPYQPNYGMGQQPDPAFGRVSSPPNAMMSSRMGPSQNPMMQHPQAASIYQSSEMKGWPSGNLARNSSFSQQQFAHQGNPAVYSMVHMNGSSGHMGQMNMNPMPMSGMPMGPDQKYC
# [2] = test system: transactivating tegument protein VP16 (Human herpesvirus 1), Gal4-VP16 luciferase reporter; assay: repression of VP16-driven luciferase reporter – cell-based, luminescence, high throughput, counter-screen for SRC3 inhibitor project (AID 588794; in the data active means inhibition above about 30%); details: mammalian cells, at 3.6 µM, stronger effect = higher value
# [3] = test system: transactivating tegument protein VP16 (Human herpesvirus 1); assay: compounds suppressing VP16-driven luciferase signal – cell-based, luminescence, single concentration, counter-screen for SRC2 inhibitor project (AID 652007; in the data active means inhibition above about 36%); details: cell-based VP16 transactivation luciferase reporter, at 8.9 µM, stronger effect = higher value
# [4] = biological target: Nuclear receptor coactivator 2 (Homo sapiens) (UniProt Q15596); assay: inhibition of GAL4-SRC2 driven luciferase expression – cell-based, luminescence, HEK293, triplicate, confirmation (AID 652008;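 active means mean inhibition above 46.5%, the solvent-only control mean plus 3 SD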;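 further: 0% = DMSO-treated cells and 100% = Gossypol at 36 µM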); details: HEK293 GAL4-SRC2 luciferase reporter, at 8.9 µM, stronger effect = higher value
# Sequence of Nuclear receptor coactivator 2 (Homo sapiens) (Q15596 whole entry, looked up, the tested form may be a part): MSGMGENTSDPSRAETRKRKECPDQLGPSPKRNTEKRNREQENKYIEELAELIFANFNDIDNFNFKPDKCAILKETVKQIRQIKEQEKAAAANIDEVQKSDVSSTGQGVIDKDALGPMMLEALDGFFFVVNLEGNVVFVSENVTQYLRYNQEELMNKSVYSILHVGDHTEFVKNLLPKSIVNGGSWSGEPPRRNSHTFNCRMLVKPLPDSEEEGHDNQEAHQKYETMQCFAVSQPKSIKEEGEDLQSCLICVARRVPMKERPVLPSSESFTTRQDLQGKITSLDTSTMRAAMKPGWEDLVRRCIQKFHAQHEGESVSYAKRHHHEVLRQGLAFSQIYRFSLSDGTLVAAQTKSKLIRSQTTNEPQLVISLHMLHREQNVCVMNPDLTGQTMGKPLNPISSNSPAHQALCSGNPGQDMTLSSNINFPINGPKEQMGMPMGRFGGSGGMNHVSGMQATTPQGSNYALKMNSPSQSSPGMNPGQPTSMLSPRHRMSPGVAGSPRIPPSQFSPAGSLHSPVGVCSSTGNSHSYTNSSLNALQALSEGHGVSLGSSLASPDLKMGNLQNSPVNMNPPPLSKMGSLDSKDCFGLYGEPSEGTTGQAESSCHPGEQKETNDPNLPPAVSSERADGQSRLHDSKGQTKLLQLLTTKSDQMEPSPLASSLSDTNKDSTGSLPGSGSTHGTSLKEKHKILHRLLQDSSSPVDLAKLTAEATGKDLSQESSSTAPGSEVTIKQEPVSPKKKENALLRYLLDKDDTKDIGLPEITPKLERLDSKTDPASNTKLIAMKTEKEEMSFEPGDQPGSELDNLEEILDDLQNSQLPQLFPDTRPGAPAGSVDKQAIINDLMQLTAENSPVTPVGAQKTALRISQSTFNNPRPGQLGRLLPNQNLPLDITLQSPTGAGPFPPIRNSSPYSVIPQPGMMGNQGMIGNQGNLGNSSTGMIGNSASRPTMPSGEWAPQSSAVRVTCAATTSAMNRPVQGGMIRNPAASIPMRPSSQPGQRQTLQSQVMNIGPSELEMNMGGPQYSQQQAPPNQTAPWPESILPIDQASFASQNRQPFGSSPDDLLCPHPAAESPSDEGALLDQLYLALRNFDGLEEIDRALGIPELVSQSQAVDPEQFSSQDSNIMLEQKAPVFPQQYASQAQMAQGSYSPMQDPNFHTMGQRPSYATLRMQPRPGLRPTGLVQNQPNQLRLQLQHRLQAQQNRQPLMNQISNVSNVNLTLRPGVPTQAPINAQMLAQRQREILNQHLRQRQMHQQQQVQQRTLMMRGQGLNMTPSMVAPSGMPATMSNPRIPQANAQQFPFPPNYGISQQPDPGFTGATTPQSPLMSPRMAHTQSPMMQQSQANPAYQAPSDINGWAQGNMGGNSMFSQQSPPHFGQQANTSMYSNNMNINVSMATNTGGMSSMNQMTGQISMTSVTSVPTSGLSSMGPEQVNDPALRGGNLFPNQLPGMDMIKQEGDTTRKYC
# [5] = biological target: Nuclear receptor coactivator 1 (Homo sapiens) (UniProt Q15788); assay: NCOA1 GAL4-fusion reporter inhibition – cell-based, luminescence, quadruplicate, confirmation (AID 588820;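 active means mean inhibition above 46.68%, the untreated control wells mean plus 3 SD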;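 further: 0% = DMSO wells and 100% = gossypol 36 µM treated wells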); details: HEK293 GAL4-SRC1 luciferase reporter, at 3.6 µM, stronger effect = higher value
# Sequence of Nuclear receptor coactivator 1 (Homo sapiens) (Q15788 whole entry, looked up, the tested form may be a part): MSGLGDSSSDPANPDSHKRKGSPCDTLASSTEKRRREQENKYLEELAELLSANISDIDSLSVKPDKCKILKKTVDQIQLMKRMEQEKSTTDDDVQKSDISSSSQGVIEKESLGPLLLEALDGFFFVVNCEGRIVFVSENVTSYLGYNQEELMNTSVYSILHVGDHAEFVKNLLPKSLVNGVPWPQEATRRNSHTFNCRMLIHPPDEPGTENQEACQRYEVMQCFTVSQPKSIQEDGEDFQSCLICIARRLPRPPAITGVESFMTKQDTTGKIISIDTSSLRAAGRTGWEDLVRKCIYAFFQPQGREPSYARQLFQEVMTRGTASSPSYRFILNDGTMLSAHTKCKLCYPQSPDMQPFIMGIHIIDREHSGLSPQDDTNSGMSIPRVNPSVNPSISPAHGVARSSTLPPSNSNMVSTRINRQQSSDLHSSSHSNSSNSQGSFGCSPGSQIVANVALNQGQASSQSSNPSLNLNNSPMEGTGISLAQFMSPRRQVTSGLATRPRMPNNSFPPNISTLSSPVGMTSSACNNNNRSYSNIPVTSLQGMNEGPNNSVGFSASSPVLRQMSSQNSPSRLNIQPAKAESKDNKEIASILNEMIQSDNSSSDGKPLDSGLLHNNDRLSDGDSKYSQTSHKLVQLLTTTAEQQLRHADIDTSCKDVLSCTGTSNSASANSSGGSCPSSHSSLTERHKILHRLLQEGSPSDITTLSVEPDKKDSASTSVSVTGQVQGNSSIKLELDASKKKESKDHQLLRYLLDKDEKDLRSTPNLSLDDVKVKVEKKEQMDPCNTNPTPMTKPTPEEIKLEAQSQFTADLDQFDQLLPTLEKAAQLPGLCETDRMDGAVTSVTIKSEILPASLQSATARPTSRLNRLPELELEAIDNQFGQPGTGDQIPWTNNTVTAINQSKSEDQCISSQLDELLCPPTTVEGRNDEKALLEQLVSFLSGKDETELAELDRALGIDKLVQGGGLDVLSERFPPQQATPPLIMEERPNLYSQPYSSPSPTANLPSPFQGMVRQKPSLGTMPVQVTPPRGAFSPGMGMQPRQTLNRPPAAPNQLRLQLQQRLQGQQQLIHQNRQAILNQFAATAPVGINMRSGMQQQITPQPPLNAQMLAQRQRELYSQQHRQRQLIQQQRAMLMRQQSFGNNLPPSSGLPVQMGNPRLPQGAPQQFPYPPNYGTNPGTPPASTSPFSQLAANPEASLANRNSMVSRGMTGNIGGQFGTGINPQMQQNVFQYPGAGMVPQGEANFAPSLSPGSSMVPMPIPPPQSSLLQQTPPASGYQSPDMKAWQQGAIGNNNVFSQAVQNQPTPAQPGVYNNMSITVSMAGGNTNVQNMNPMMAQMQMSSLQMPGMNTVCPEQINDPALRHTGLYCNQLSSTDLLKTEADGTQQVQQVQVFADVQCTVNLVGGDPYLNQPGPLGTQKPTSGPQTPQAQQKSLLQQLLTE
# [6] = repression of VP16-driven luciferase reporter – cell-based, luminescence, high throughput, counter-screen for SRC1 inhibitor project (AID 588824; in the data active means inhibition above about 25%); details: cell-based VP16 transactivation luciferase luminescence; at 3.6 µM; stronger effect = higher value
# [7] = biological target: Galanin receptor type 2 (Homo sapiens) (UniProt O43603); assay: blockers of human galanin receptor 2 – cell-based, confirmation (AID 866; in the data active means inhibition above about 27%;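 further: cells stimulated with galanin at about its EC80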); details: GALR2-expressing cells, antagonist mode, at 4 µM, stronger effect = higher value
# Sequence of Galanin receptor type 2 (Homo sapiens) (O43603 whole entry, looked up): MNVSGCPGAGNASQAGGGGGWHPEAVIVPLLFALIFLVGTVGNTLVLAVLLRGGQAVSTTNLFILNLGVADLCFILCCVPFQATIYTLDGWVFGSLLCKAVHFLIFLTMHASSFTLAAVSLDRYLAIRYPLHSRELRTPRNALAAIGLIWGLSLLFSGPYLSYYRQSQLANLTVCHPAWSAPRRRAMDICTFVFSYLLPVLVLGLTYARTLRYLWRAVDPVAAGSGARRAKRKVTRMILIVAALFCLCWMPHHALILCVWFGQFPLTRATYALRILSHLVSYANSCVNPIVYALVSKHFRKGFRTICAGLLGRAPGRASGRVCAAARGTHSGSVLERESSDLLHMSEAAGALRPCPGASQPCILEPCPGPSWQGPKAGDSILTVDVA
# [8] = nonspecific BLA reporter inhibition – CHO NFAT-bla cells, FRET readout, counter-screen for GALR2 antagonist project, confirmation (AID 867;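 active means inhibition above the mean inhibition across tested compounds plus 3 SD, cut at about 27% in these data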;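 further: 0% = 500 nM thapsigargin stimulated wells and 100% = unstimulated BSA only wells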); details: beta-lactamase FRET, thapsigargin-stimulated, at 4.2 µM, stronger effect = higher value
# [9] = VP16-driven transactivation reporter suppression – cell-based, luminescence, HEK293, counter-screen for COUP-TFII antagonist project (AID 687007; in the data active means inhibition above about 13%); details: HEK293 Gal4-VP16 luciferase reporter, at 8.5 µM, stronger effect = higher value
# [10] = biological target: COUP transcription factor 2 (Homo sapiens) (UniProt P24468); assay: retest of COUP-TFII reporter suppressors – cell-based, luciferase reporter, HEK293, triplicate, confirmation (AID 687008;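 active means mean inhibition over three repeats above a set limit taken from the earlier primary screen, cut at about 38% in these data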;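 further: 100% = cells given the luciferase reporter alone without the COUP-TF2 vector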); details: HEK293 NGFI-A luciferase reporter, luminescence; at 8.5 µM; stronger effect = higher value
# Sequence of COUP transcription factor 2 (Homo sapiens) (P24468 whole entry, looked up): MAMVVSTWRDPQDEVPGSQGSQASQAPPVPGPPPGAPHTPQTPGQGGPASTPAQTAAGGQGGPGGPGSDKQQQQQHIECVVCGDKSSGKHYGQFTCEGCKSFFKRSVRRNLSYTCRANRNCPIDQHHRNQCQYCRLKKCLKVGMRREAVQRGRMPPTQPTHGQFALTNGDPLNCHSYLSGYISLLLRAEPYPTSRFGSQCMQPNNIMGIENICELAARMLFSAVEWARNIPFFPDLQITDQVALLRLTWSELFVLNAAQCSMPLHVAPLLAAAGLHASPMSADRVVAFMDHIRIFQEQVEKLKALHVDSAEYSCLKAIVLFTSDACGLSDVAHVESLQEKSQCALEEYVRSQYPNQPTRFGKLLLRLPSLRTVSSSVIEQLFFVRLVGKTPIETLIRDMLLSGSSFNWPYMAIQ
compound,measurement,setting,value
COc1ccc(-c2noc(CCC(=O)NCCCN3CCC(Cc4ccccc4)CC3)n2)cc1,inhibition,[1],-0.27%
same,inhibition,[2],10.7%
same,inhibition,[3],-4.69%
same,inhibition,[4],15.6%
COc1ccc(N(C(=O)CCl)C(C(=O)NCCc2ccccc2)c2cccs2)cc1Cl (stereo not given),inhibition,[1],46.4% (active)
same,inhibition,[2],41.7% (active)
same,inhibition,[3],29.9%
same,inhibition,[4],64.9% (active)
CC(=O)OCCN1c2ccccc2Sc2cnccc21,inhibition,[1],43.4% (active)
same,inhibition,[2],26.4%
same,inhibition,[3],-4.99%
same,inhibition,[4],23.7%
O=C(C1=C(c2ccccc2)C(=O)c2ccccc2C1=O)c1ccccc1,inhibition,[1],93.3% (active)
same,inhibition,[2],90.4% (active)
same,inhibition,[3],63.8% (active)
same,inhibition,[4],66.4% (active)
CCCCCCCN(c1ccccc1)[C@@H]1C[C@H]2CCCC(=O)N3CC[C@@H](C1)[C@@H]23,inhibition,[1],6.93%
same,inhibition,[2],30.5% (active)
same,inhibition,[3],25%
same,inhibition,[4],35%
Cc1cccc(Nc2nc(N)nc(CCl)n2)c1C,inhibition,[1],62.8% (active)
same,inhibition,[2],31.1% (active)
same,inhibition,[3],14.2%
same,inhibition,[4],55.7% (active)
CCN(CC)c1ccc(-n2c(C)c(C(C)=O)c(C(C)=O)c2C)cc1,inhibition,[1],4.48%
same,inhibition,[2],25.7%
same,inhibition,[3],-2.52%
same,inhibition,[4],11.8%
Cc1ccc(-n2c(C)cc(C(=O)COc3cccnc3[N+](=O)[O-])c2C)cc1,inhibition,[1],34.5%
same,inhibition,[2],-10.3%
same,inhibition,[3],-23%
same,inhibition,[4],64% (active)
COc1cc(/C=C/C(=O)c2ccc(F)cc2)cc(OC)c1OC,inhibition,[1],50.5% (active)
same,inhibition,[2],34.7% (active)
same,inhibition,[3],21.9%
same,inhibition,[4],28.1%
O=C(/C=C/c1ccccc1)CC(O)(c1ccccc1)C(F)(F)C(F)F (stereo not given),inhibition,[1],11%
same,inhibition,[2],4.32%
same,inhibition,[3],7.22%
same,inhibition,[4],19.9%
CCCCN(CC)Cc1ccc(CNC(=S)Nc2ccc(C)cc2Cl)o1,inhibition,[1],14.2%
same,inhibition,[2],-5.53%
same,inhibition,[3],12.7%
same,inhibition,[4],30.4%
CCOc1cc(/C=C/C(=O)c2ccc(C)cc2)ccc1OCC(=O)N(C)C,inhibition,[1],24.8%
same,inhibition,[2],25.1%
same,inhibition,[3],16.4%
same,inhibition,[4],31.6%
Cc1ccc(C2=NN(C(=O)CCl)C(c3cccs3)C2)o1 (stereo not given),inhibition,[1],36.8%
same,inhibition,[2],13.5%
same,inhibition,[3],17.2%
same,inhibition,[4],56.9% (active)
CC(=O)CSc1ccc(-c2nc3cc(C)c(C)cc3[nH]2)cn1,inhibition,[1],22.4%
same,inhibition,[2],3.79%
same,inhibition,[3],10.4%
same,inhibition,[4],78.8% (active)
CCN(c1cccc(C)c1)c1ncnc2nc[nH]c12,inhibition,[1],35.9%
same,inhibition,[2],21.8%
same,inhibition,[3],-7.68%
same,inhibition,[4],28.4%
COc1ccc(NC(=O)/C(Cl)=C(/Cl)S(=O)(=O)Cc2ccccc2)cn1,inhibition,[1],-15.3%
same,inhibition,[2],8.74%
same,inhibition,[3],80.4% (active)
same,inhibition,[4],72.4% (active)
COc1ccc(/C=C/C(=O)c2ccc3c4c(cccc24)CC3)cc1OC,inhibition,[1],21.5%
same,inhibition,[2],25.6%
same,inhibition,[3],25.2%
same,inhibition,[4],67.6% (active)
CC1CCN(c2ccc(-c3cccs3)nn2)CC1,inhibition,[1],22.9%
same,inhibition,[2],9.04%
same,inhibition,[3],34.7%
same,inhibition,[4],47.3% (active)
CC(C)C(=O)NC(c1ccco1)c1ccc2cccnc2c1O (stereo not given),inhibition,[1],32.7%
same,inhibition,[2],20.6%
same,inhibition,[3],-13.3%
same,inhibition,[4],8.96%
O=C(c1ccc(F)cc1)C(CN1CCOCC1)c1ccccc1 (stereo not given),inhibition,[1],44.1% (active)
same,inhibition,[2],55.9% (active)
same,inhibition,[3],35%
same,inhibition,[4],82.6% (active)
CCOc1ccc(C(=O)O/N=C(\N)c2ccccn2)cc1,inhibition,[1],-0.86%
same,inhibition,[2],-11.6%
same,inhibition,[3],15.8%
same,inhibition,[4],21.9%
O=C(O)c1ccc(N/N=C/c2ccc3c(c2)OCO3)cc1,inhibition,[1],-1.59%
same,inhibition,[2],-12.1%
same,inhibition,[3],-0.58%
same,inhibition,[4],51.3% (active)
COc1ccc2nc(C)cc(Sc3nc4ccccc4s3)c2c1,inhibition,[1],28.2%
same,inhibition,[2],18.1%
same,inhibition,[3],26%
same,inhibition,[4],51.3% (active)
COc1ccc(-c2csc3ncnc(NCCN4CCOCC4)c23)cc1,inhibition,[1],34.1%
same,inhibition,[2],37.6% (active)
same,inhibition,[3],0.34%
same,inhibition,[4],41.1%
COc1cc(/C=C/C(=O)c2ccc3c(c2)OCCO3)cc(Br)c1OCC(=O)N(C)C,inhibition,[1],76.6% (active)
same,inhibition,[2],62.6% (active)
same,inhibition,[3],30.9%
same,inhibition,[4],50.3% (active)
Cc1ccc2nc(NC(=O)CSCC(=O)OCC(=O)c3ccc(Br)cc3)sc2c1,inhibition,[1],36.5%
same,inhibition,[2],40.5% (active)
same,inhibition,[3],77.8% (active)
same,inhibition,[4],89.2% (active)
Cc1noc(C)c1COC(=O)c1cccc(S(=O)(=O)N2CCCCCC2)c1,inhibition,[1],8.78%
same,inhibition,[2],20.2%
same,inhibition,[3],9.01%
same,inhibition,[4],13%
O=C(Nc1ccccc1)NN(C(=O)CCl)c1ccccc1,inhibition,[1],-0.31%
same,inhibition,[2],13.4%
same,inhibition,[3],32.9%
same,inhibition,[4],56.9% (active)
Nc1ccc(-c2nc3ccc(C(=O)O)cc3s2)cc1,inhibition,[1],-24%
same,inhibition,[2],-26.4%
same,inhibition,[3],40.2% (active)
same,inhibition,[4],60.6% (active)
CCC(=O)c1ccc(O)c(CC=C(C)C)c1,inhibition,[1],35.8%
same,inhibition,[2],23.9%
same,inhibition,[3],-16.9%
same,inhibition,[4],14.5%
CCN(CC)S(=O)(=O)c1ccc(N/N=C/c2cc(OC)ccc2O)nc1,inhibition,[1],31.4%
same,inhibition,[2],31% (active)
same,inhibition,[3],-11%
same,inhibition,[4],19.9%
CC(C)N(CC(=O)Nc1ccc(Cl)cc1C(F)(F)F)C(=O)CCl,inhibition,[1],44% (active)
same,inhibition,[2],35.6% (active)
same,inhibition,[3],25.9%
same,inhibition,[4],59.2% (active)
CCN(CC)S(=O)(=O)c1cccc(C(=O)N/N=C(\C)c2ccc(O)cc2O)c1,inhibition,[1],66.7% (active)
same,inhibition,[2],43.7% (active)
same,inhibition,[3],2.49%
same,inhibition,[4],31.6%
C=C(C(=O)c1ccccc1)C(C)C(=C)C(=O)c1ccccc1,inhibition,[1],44.4% (active)
same,inhibition,[2],33.4% (active)
same,inhibition,[3],53.9% (active)
same,inhibition,[4],51.8% (active)
COc1ccc(C(=O)Nc2ccnn2C2CCN(C3CCC3)CC2)cc1,inhibition,[5],-28.9%
same,inhibition,[6],-0.43%
CC(C)(C)c1ccc(-c2noc(CCC(=O)Nc3cccnc3)n2)cc1,inhibition,[1],41%
same,inhibition,[2],25.7%
same,inhibition,[3],67.8% (active)
same,inhibition,[4],80.8% (active)
Cc1nnnn1/C(=C\c1ccccc1)C(=O)OCC(=O)N1CC2(C)CC1CC(C)(C)C2 (stereo not given),inhibition,[7],39% (active)
same,inhibition,[8],16.1%
same,inhibition,[1],22.4%
same,inhibition,[2],44% (active)
O=C(OCc1ccccc1)c1ccc(NCc2cc(O)ccc2O)cc1,inhibition,[1],70.6% (active)
same,inhibition,[2],25.9%
same,inhibition,[3],94.5% (active)
same,inhibition,[4],90% (active)
COc1ccc(CN(C(=O)CSc2nnc(-c3c[nH]c4ccccc34)o2)c2ccc(F)cc2)cc1OC,inhibition,[5],-67.5%
same,inhibition,[6],-22.2%
O=C(O)CCCCCN1C(=O)CSC1=S,inhibition,[1],-1.77%
same,inhibition,[2],2.06%
same,inhibition,[3],-0.37%
same,inhibition,[4],7.01%
CCOc1cc(/C=C2\COc3ccccc3C2=O)ccc1OCC(=O)N(C)C,inhibition,[1],17.5%
same,inhibition,[2],28.5%
same,inhibition,[3],32.2%
same,inhibition,[4],27.8%
Cn1c(/C=C/c2ccc(Br)cc2)c([N+](=O)[O-])c(=O)n(C)c1=O,inhibition,[1],45.2% (active)
same,inhibition,[2],47.8% (active)
same,inhibition,[3],15.8%
same,inhibition,[4],40.7%
CCc1ccc(-c2nc(CS(=O)CC(=O)NCc3ccco3)c(C)o2)cc1 (stereo not given),inhibition,[1],10.8%
same,inhibition,[2],-12.6%
same,inhibition,[3],3.28%
same,inhibition,[4],56.7% (active)
COC(=O)N(NC(=O)C(O)(CCC(C)C)CCC(C)C)c1ccccc1,inhibition,[5],16.2%
same,inhibition,[6],11.5%
O=S(=O)(c1ccc(F)cc1)c1snnc1-c1ccccc1,inhibition,[1],29%
same,inhibition,[2],8.39%
same,inhibition,[3],27.8%
same,inhibition,[4],28.7%
COC(=O)c1cc(=O)n(Cc2ccco2)c(=Nc2ccc(F)c(Cl)c2)s1,inhibition,[5],-12.1%
same,inhibition,[6],18.7%
COc1ccccc1OCCC(=O)OCC(=O)NC(C)c1ccccc1 (stereo not given),inhibition,[5],-8.57%
same,inhibition,[6],-18.5%
NS(=O)(=O)c1ccc(Nc2nc(-c3cccnc3)cs2)cc1,inhibition,[5],15.8%
same,inhibition,[6],11.7%
CN(C)S(=O)(=O)c1ccc(N2CCCC2)c(C(=O)OCC(=O)NC2(C#N)CCCCC2)c1,inhibition,[5],4.07%
same,inhibition,[6],-9.13%
CC(C)(C)C(=O)Nc1ccc(-c2cc3cc(Cl)ccc3o2)cc1,inhibition,[1],-53%
same,inhibition,[2],-26.2%
same,inhibition,[3],-83.9%
same,inhibition,[4],-30.7%
Cc1ccc(C)c(N2CCN(C(=O)CCCCCn3c(=S)[nH]c4ccc(N5CCOCC5)cc4c3=O)CC2)c1,inhibition,[1],60.6% (active)
same,inhibition,[2],73.1% (active)
same,inhibition,[3],69.7% (active)
same,inhibition,[4],60.8% (active)
same,inhibition,[9],15% (active)
same,inhibition,[10],90% (active)
Cc1cc(Sc2nnc(N)s2)c2ccccc2n1,inhibition,[1],-6.91%
same,inhibition,[2],22.2%
same,inhibition,[3],11.7%
same,inhibition,[4],32%
COc1ccccc1/C=C\C(=O)NCC(=O)N/N=C/c1cccc(OC)c1O,inhibition,[5],26.9%
same,inhibition,[6],14.2%
Cc1ccccc1-n1nc(C)c2c1N=C1C(Cl)=CC(Cl)=CN1C2c1ccc(C(=O)O)cc1 (stereo not given),inhibition,[5],-9.32%
same,inhibition,[6],-14.1%
CCCc1cc(-c2ccc(O)c(OCC)c2)c(C#N)c(N)n1,inhibition,[5],-3.92%
same,inhibition,[6],-2.24%
Cn1c(=O)c2[nH]c(Nc3ccccc3)nc2n(C)c1=O,inhibition,[5],-22.1%
same,inhibition,[6],0.08%
CC(C)(C)C(=O)Nc1ccc(C(=O)N/N=C/c2ccccc2OC(=O)c2ccc(Cl)cc2)cc1,inhibition,[1],27.4%
same,inhibition,[2],7.22%
same,inhibition,[3],6.84%
same,inhibition,[4],35.1%
O=C(CCCCC(=O)NN=Cc1ccccc1O)NN=Cc1ccccc1O,inhibition,[5],37.3%
same,inhibition,[6],39% (active)
